Results taken from PubChem BioAssay (EPA / NIEHS).
Inconclusive results are not listed. The source made the active and inactive calls. The calls were made as follows: active = hit-call score of the fitted dose curve at least 0.9, where 1 is the maximum; inconclusive = response in the unintended direction; inactive = score below 0.9.

What follows are compounds tested on xenobiotic metabolism (CYP1A2), CYP1A2 (gene 1544) (assay: CLD_CYP1A2_48hr: CellzDirect (CLD) Gene Expression Assay for xenobiotic metabolism (CYP1A2) at 48 hours (AID 2283703)).
Protocol: CLD_48hr is a cell-based, multiplexed-readout assay that uses hepatocyte, a human liver primary cell, with measurements taken at 48 hours after chemical dosing in a 96-well plate.CLD_CYP1A2_48hr is one of 16 assay component(s) measured or calculated from the CLD_48hr assay. It is designed to make measurements of mRNA induction, a form of inducible reporter, as detected with chemiluminescence signals by Quantitative Nuclease Protection Assay (qNPA) technology.Data from the assay component CLD_CYP1A2_48hr was analyzed at the endpoint, CLD_CYP1A2_48hr, in the positive analysis fitting direction relative to DMSO as the negative control and baseline of activity. Using a type of inducible reporter, gain-of-signal activity can be used to understand changes in the reporter gene as they relate to the gene CYP1A2. Furthermore, this assay endpoint can be referred to as a primary readout. To generalize the intended target to other relatable targets, this assay endpoint is annotated to the cyp intended target family, where subfamily is xenobiotic metabolism.
Human hepatocyte cultures were treated daily for two consecutive days with fresh dosing solutions containing appropriate concentrations of the 320 ToxCast chemicals (chemical identities were blinded to CellzDirect and other ToxCast collaborators), vehicle control (0.2% DMSO), and positive control inducers as summarized in Table 1. Due to the large number of treatment groups and chemicals examined, the ToxCast chemicals were divided into two groups (spanning two independent cultures of hepatocytes from separate donor preparations (Hu778: ToxCast plates 1 and 2; Hu776: ToxCast plates 3 and 4). Each preparation of human hepatocyte cultures was treated with respective vehicle control, medium only control, set of six positive controls/reference chemicals for the five hepatic receptor pathways, and a subset of eight of the ToxCast chemicals (indoxacarb, pyrithiobac-sodium, norflurazon, cyhalofop-butyl, methomyl, thiram, acetochlor, and propiconazole). These replicate data, coupled with internal replicates designed within the blinded ToxCast chemical library, provided additional data to evaluate interindividual differences between hepatocyte preparations and their potential impact on chemical profiles.Cell morphology and integrity were evaluated using phase-contrast microscopy as an indicator of hepatocyte cell health (Tyson & Green, 1987). Cultures for each treatment group (i.e., media, vehicle [0.2% DMSO], positive control inducers [multiple concentrations], and the ToxCast chemicals [multiple concentrations]) were observed and cell morphology was assessed relative to vehicle control cultures at each harvest time point (0, 6, 24, or 48 h). […] Images were evaluated at the conclusion of the study to assess changes in cell integrity and account for the effects of chemical exposure on uncharacteristic changes in concentration-dependent gene expression profiles. The results from these determinations of apparent cytotoxicity were annotated (yes/no) alongside the corresponding qNPA data for reference.At the conclusion of each treatment period, hepatocyte cultures (96-well) were washed with 1 volume of HBSS, lysed by addition of 25 ul ArrayPlate lysis buffer (HTG, Tucson, AZ), and 70 ul/well of Denaturation Oil, denatured by incubation at 95C for 10 min, and frozen at approximately -70C until analysis by nuclease protection assay (qNPA) (Roberts et al., 2007). For qNPA analysis, cell lysates were thawed at 50C for approximately 30 min, qNPA probes were added, and samples were incubated at 95C for 10 min to begin the detection process by denaturing the target RNA, dissociating the duplexes and secondary structure hybridization. At the conclusion of the hybridization period, S1 nuclease reagent was added to each sample to digest all nonprotected nucleotides at 50C for 60-90 min. […]

| Compound | outcome | AC50 |
| --- | --- | --- |
| CC1(C)C(C=C(Cl)Cl)C1C(=O)OC(C#N)c1ccc(F)c(Oc2ccccc2)c1 (stereo not given) | inactive |  |
| CC(C)(C)C(O)/C(=C\c1ccc(Cl)cc1Cl)n1cncn1 (stereo not given) |  | 3.7 µM (active) |
| CNC(=O)Oc1ccccc1OC(C)C | inactive |  |
| CCCN(CCC)c1c([N+](=O)[O-])cc(C(F)(F)F)cc1[N+](=O)[O-] |  | 9.22 µM (active) |
| O=C(NC(=O)c1c(F)cccc1F)Nc1ccc(OC(F)(F)C(F)OC(F)(F)F)c(Cl)c1 (stereo not given) | inactive |  |
| COP(=O)(OC)OC=C(Cl)Cl | inactive |  |
| O=C(Nc1ccccc1)Nc1cnns1 |  | 3.38 µM (active) |
| CCCN(CCOc1c(Cl)cc(Cl)cc1Cl)C(=O)n1ccnc1 |  | 0.178 µM (active) |
| CCOC1Oc2ccc(OS(C)(=O)=O)cc2C1(C)C (stereo not given) | inactive |  |
| CCS(=O)(=O)c1cccnc1S(=O)(=O)NC(=O)Nc1nc(OC)cc(OC)n1 | inactive |  |
| O=[N+]([O-])c1c(Cl)c(Cl)c(Cl)c(Cl)c1Cl |  | 3.86 µM (active) |
| OCCOc1ccccc1 | inactive |  |
| COC(=O)c1ccccc1S(=O)(=O)NC(=O)N(C)c1nc(C)nc(OC)n1 | inactive |  |
| CNC(=O)CSP(=S)(OC)OC | inactive |  |
| COc1nn(CSP(=S)(OC)OC)c(=O)s1 |  | 3.97 µM (active) |
| Cc1[nH]c(=O)n(C(C)(C)C)c(=O)c1Cl | inactive |  |
| O=C(O)COc1ccc(Cl)cc1Cl | inactive |  |
| CNC(=O)/C=C(\C)OP(=O)(OC)OC | inactive |  |
| Clc1ccccc1-c1nnc(-c2ccccc2Cl)nn1 |  | 20 µM (active) |
| CCOc1nc(NC)nc(NC(=O)NS(=O)(=O)c2ccccc2C(=O)OC)n1 |  | 14.3 µM (active) |

| Compound | outcome | AC50 |
| --- | --- | --- |
| Cc1cc(C)nc(NC(=O)NS(=O)(=O)c2ccccc2C(=O)OC2COC2)n1 | inactive |  |
| COc1cc(OC)nc(NC(=O)NS(=O)(=O)c2cc(NC=O)ccc2C(=O)N(C)C)n1 | inactive |  |
| CC(C)N(C(=O)COc1nnc(C(F)(F)F)s1)c1ccc(F)cc1 | inactive |  |
| COC(=O)c1ccccc1S(=O)(=O)NC(=O)Nc1nc(C)nc(OC)n1 | inactive |  |
| CC(C)(C)C(O)C(Oc1ccc(Cl)cc1)n1cncn1 (stereo not given) |  | 5.29 µM (active) |
| CCN(CC)C(=O)SCc1ccc(Cl)cc1 | inactive |  |
| CN1CSC(=S)N(C)C1 | inactive |  |
| CNC(=O)Oc1cccc(N=CN(C)C)c1 | inactive |  |
| O=C(O)CCCOc1ccc(Cl)cc1Cl | inactive |  |
| CCC(C)(C)C(=O)OC1=C(c2ccc(Cl)cc2Cl)C(=O)OC12CCCCC2 |  | 20 µM (active) |
| O=S(=O)(O)C(F)(F)C(F)(F)C(F)(F)C(F)(F)C(F)(F)C(F)(F)C(F)(F)C(F)(F)F | inactive |  |
| COP(=S)(OC)Oc1ccc([N+](=O)[O-])cc1 |  | 5.33 µM (active) |
| COP(=S)(OC)Oc1ccc(SC)c(C)c1 |  | 6.69 µM (active) |
| CCC(C)Nc1c([N+](=O)[O-])cc(C(C)(C)C)cc1[N+](=O)[O-] (stereo not given) |  | 5.38 µM (active) |
| O=C(O)C(F)(F)C(F)(F)C(F)(F)C(F)(F)C(F)(F)C(F)(F)C(F)(F)F | inactive |  |
| CCOCN(C(=O)CCl)c1c(C)cccc1CC | inactive |  |
| N#Cc1c(Cl)c(Cl)c(Cl)c(C#N)c1Cl | inactive |  |
| C[C@H]1[C@H](c2ccc(Cl)cc2)SC(=O)N1C(=O)NC1CCCCC1 |  | 5.38 µM (active) |
| COC(=O)c1ccccc1CS(=O)(=O)NC(=O)Nc1nc(OC)cc(OC)n1 | inactive |  |
| CCc1ccc(C(=O)NN(C(=O)c2cc(C)cc(C)c2)C(C)(C)C)cc1 |  | 5.55 µM (active) |
